A selection: hits, their analogues and other compounds. The true share with any hit is near 4.6%.
NALP3 yeast inh: NALP3 inflammasome inhibitors in reconstituted yeast, primary screen, luminescence, uHTS | Yeast reconstituted NLRP3/ASC/caspase-1, beta-gal luminescence, 24 h | inhibition, % at 10 µM | actives 0.39% (n = 330,000);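 active = inhibition of 50% or more; inactive = inhibition below 50%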;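 also: plate controls were induced DMSO wells for no effect and uninduced yeast grown without galactose for full effect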
PfHsp90 set2: growth inhibition of PfHsp90-expressing yeast, primary screen, antimalarial PfHsp90 inhibitor project, S. cerevisiae, BacTiter-Glo luminescence, single point, set 2. BacTiter-Glo ATP, 48 h; yeast lacking PDR1 and PDR3 efflux regulators. inhibition, % at 9.4 µM. actives 0.32% (n = 310,000). AID 504621, 2011;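 active = every replicate shows inhibition above about 80%, whatever the replicate mean, limit read from the data; inconclusive = mean inhibition reaches the set limit but some replicate falls short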;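 also: 0% = DMSO neutral controls and 100% = 20 µM radicicol positive controls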
tim23-1 inh: growth inhibitors of tim23-1 mutant yeast, primary screen, luminescence, uHTS | actives 1.3% (n = 330,000) | S. cerevisiae tim23-1 growth, BacTiter-Glo luminescence, 24 h | AID 463212, 2010 | inhibition, % at 20 µM;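 active = growth inhibition of the mutant yeast at or above 50%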;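 also: temperature-sensitive mutant grown at 25 °C; plate controls were DMSO-treated mutant yeast for no effect and medium wells lacking yeast for full effect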
tim10-1 inh: growth inhibitors of tim10-1 mutant yeast, primary screen, luminescence, uHTS. S. cerevisiae tim10-1 ts strain growth, BacTiter-Glo, 24 h. inhibition, % at 20 µM. actives 2.2% (n = 330,000). AID 463190, 2010;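 active = inhibition of at least 40%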;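 also: mutant grown at 25 °C; 0% = DMSO wells with yeast and 100% = wells holding no yeast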
TIM10 inh: growth inhibitors of isogenic TIM10 control yeast, primary screen, counter-screen for tim10-1 yeast inhibitor project, luminescence, uHTS. S. cerevisiae TIM10 strain growth, BacTiter-Glo luminescence, 24 h. actives 1.4% (n = 330,000). inhibition, % at 10 µM;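 active = inhibition of 40% or more at the single tested concentration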;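 also: wild-type TIM10 isogenic control strain grown at permissive 25 °C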
SKKanGAS inh: S. pyogenes SKKanGAS growth inhibitors in kanamycin, primary screen, streptokinase expression inhibitor project, SKKanGAS strain, BacTiter-Glo luminescence. AID 1662, 2009. actives 1.3% (n = 300,000). 6 h. inhibition, % at 7.5 µM;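 active = mean replicate score, as percent of positive control median, at least 50; inconclusive = mean below 50 but one replicate at or above 50; inactive = mean and every replicate below 50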;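 also: strain carries kanamycin resistance gene driven by streptokinase promoter and grows in 40 µg/ml kanamycin; loss of luminescence reflects streptokinase promoter inhibition or plain growth inhibition; 0% = median of DMSO wells and 100% = positive control at its reference dose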
NALP3 yeast conf: NALP3 inhibitors retested in yeast, confirmation, luminescence, single concentration | shares compounds with NALP3 yeast inh | yeast expressing human NALP3 | inhibition, % at 10 µM | actives 81% (n = 1,300) | AID 435006, 2010; in the data active = inhibition above about 48%
Casp1-ASC yeast: CASP1-PYCARD signaling inhibition in yeast, confirmatory test, counterassay for NLRP3 inhibitor program, one-dose; shares compounds with NALP3 yeast inh; yeast expressing Caspase-1-ASC, luminescence counter screen; inhibition, % at 10 µM; actives 66% (n = 1,000); AID 488784, 2010
NALP3 yeast rt: NALP3 inhibitors in yeast, repeat test, confirmation, luminescence, single concentration, retest; shares compounds with NALP3 yeast inh; yeast expressing human NALP3, luminescence read-out; inhibition, % at 10 µM; actives 53% (n = 1,000); AID 488794, 2010
* hit, by the source's call; u = inconclusive; x = no result shown. Rule as the data show it, unless noted: active = inhibition above about 50%; inactive = the rest.

SMILES	NALP3 yeast inh	PfHsp90 set2	tim23-1 inh	tim10-1 inh	TIM10 inh	SKKanGAS inh	NALP3 yeast conf	Casp1-ASC yeast	NALP3 yeast rt
CCNC(=O)COC(=O)c1csc2c1CCCC2	56*	28	16	6	-31	-10	24	x	x
CC(C)CC(c1nnnn1Cc1cccs1)N1CCN(c2nc3ccccc3s2)CC1 (configuration not stated)	-3	33	1	30	28	32	x	x	x
O=C(c1cccs1)n1nc(-c2ccccc2)nc1NCc1ccc(F)cc1	18	x	16	16	5	-14	x	x	x
Nc1ccc(Oc2cc(N)cc(Oc3ccccc3)c2)cc1	50*	7	48	29	35	6	64*	23	45
CN(Cc1ccccc1)C(=O)Cn1c(=O)c2cccn2c2cccnc21	-8	-2	27	31	-1	-11	x	x	x
N#CCCN=C(NS(=O)(=O)c1ccccc1)c1ccccc1	20	24	7	14	-15	6	x	x	x
CCN(CC)S(=O)(=O)c1cc(C)c(C)cc1Br	58*	-5	-31	-12	-48	3	54*	53*	41
Cc1ccn(CC(=O)N2CCCC(N3CCN(Cc4ccc5c(c4)OCO5)CC3)C2)n1 (configuration not stated)	11	-4	-3	-23	3	2	x	x	x
CCCc1[nH]nc2c1C(c1ccccc1OC)C(C#N)=C(N)O2 (configuration not stated)	4	x	11	14	5	1	x	x	x
CCn1c(COc2ccc(C)cc2)nnc1SCc1ccc(C#N)cc1	61*	2	34	31	-3	u	71*	54*	39
O=C(NNc1cccc(Cl)c1)c1cccnc1Oc1ccccc1	22	4	-81	-14	2	36	x	x	x
COc1ccc(C(=O)NNC(=S)NC(=O)c2ccc(F)cc2)cc1Br	62*	x	30	4	32	103*	71*	60*	60*
O=C(N=C1SCC(=O)N1c1ccccc1Cl)c1ccco1	-5	-10	13	30	24	-2	x	x	x
NCCC(=O)NCCc1cnc[nH]1	66*	-4	-7	-8	2	x	76*	63*	72*
O=C(Nc1ccc(N2CCCCC2)cc1)C(Cl)c1ccccc1 (configuration not stated)	50*	12	18	21	19	-9	56*	44	34
CC(=O)N1CCC(N(C(=O)Nc2c(F)cccc2F)C(C)C)CC1	-3	22	9	8	5	-5	x	x	x
N#CC1(NC(=O)CSc2n[nH]c(-c3ccccc3)n2)CCCCC1	24	x	-7	-17	-5	-1	x	x	x
COC(=O)C(=C/C=C/N1CCOCC1)C(=O)OC	8	x	13	16	-5	7	x	x	x
O=C(COc1ccc(Cl)cc1)Nc1cccc(-c2ccc(N3CCOCC3)nn2)c1	61*	20	-5	-12	-1	43	75*	49	46
CC(=O)N1N=C(c2ccc(C)c([N+](=O)[O-])c2)OC1(C)C	53*	6	15	4	17	0	49*	75*	57*
COc1ccc(N2C(N)=NC(N)=NC23CCCC3)cc1	8	-7	1	-4	-10	-3	x	x	x
CC1(c2nnc(-c3ccccc3)o2)CC(c2c(Cl)cccc2Cl)=NO1 (configuration not stated)	55*	-7	30	-1	-36	-6	71*	32	37
CCc1cccc(NC(=O)c2cnn(-c3ccccc3)c2C)c1	59*	24	35	-14	-49	-4	67*	57*	67*
CC(=O)N1c2ccc(S(=O)(=O)NCCC(=O)Nc3ncccc3C)cc2CC1C (configuration not stated)	-1	10	11	19	-5	-5	x	x	x
O=C(Nc1cccc(NC(=O)c2cccc(Cl)c2)c1)c1cccnc1	3	31	-8	-27	0	1	x	x	x
SMILES	NALP3 yeast inh	PfHsp90 set2	tim23-1 inh	tim10-1 inh	TIM10 inh	SKKanGAS inh	NALP3 yeast conf	Casp1-ASC yeast	NALP3 yeast rt
COc1ccc(C(=O)NC(=S)NNC(=O)c2cccc(C)c2)cc1	51*	x	23	21	16	113*	48	49	48
C/C(=N\Nc1ncc(Br)cn1)c1cccc([N+](=O)[O-])c1	51*	-6	29	13	-2	-1	61*	64*	49
COc1ccccc1-c1ccc(SCc2ccc(C)cc2)nn1	54*	14	8	3	-10	3	59*	52*	55*
CC12CCC(C(=O)N3CCC(Cc4ccccc4)CC3)(C(=O)C1=O)C2(C)C (configuration not stated)	3	6	36	35	30	-7	x	x	x
COc1ccc(S(=O)(=O)NCC(c2cccnc2)N2CCN(Cc3ccccc3)CC2)cc1C (configuration not stated)	15	-12	-12	-2	-6	7	x	x	x
Cc1ccc(-c2n[nH]c(=S)n2/N=C/c2ccncc2)cc1	28	-8	-12	2	-1	-8	x	x	x
COc1cc(OC)c(/C=N/NC(=O)c2ccncc2)c(OC)c1	-4	3	14	14	-11	-1	x	x	x
Cc1cc(C)n2nnnc2n1	10	3	0	-7	7	4	x	x	x
Cc1ccc2c(c1)c1c(n2C)C(=O)CCC1	54*	-2	4	-3	-1	1	56*	63*	52*
CCOc1ncnc2c1[nH]c1ccccc12	61*	-6	28	-58	23	4	82*	x	x
Cc1nc2c3ccccc3nc(NNC(=O)CCC(=O)NCCN3CCN(c4ccccc4F)CC3)n2n1	52*	-15	11	18	2	-4	76*	54*	71*
Cc1[nH]n2c(=O)cc(C(C)C)nc2c1-c1ccccc1	5	8	-3	7	-3	9	x	x	x
Fc1ccc(-c2nnn(Cc3nc4ccccc4s3)n2)cc1	54*	-17	21	29	7	-8	65*	46	42
COc1ccc(/C=N/Nc2nc(-c3cccnc3)nc3ccccc23)cc1OC	-7	11	42	26	17	2	x	x	x
COc1cccc2c1nc(C)c1cc(C)oc12	-5	-16	17	21	6	-5	x	x	x
